Results: PubChem BioAssay AID1159580 (chemical genetic matrix, 2015)
“And” between values parts separate entries of the source, which are not always exact repeats. Equal entries are not always repeated. In all, about 5,500 compounds went through this assay and about 2,000 (36%) were called active. Inconclusive results (about 18%) are left out. No stated cut-off is given here; in the data, active means normalized growth mostly below about 0.91 (no sharp cut-off); inconclusive means no clear call, values can overlap the other calls; inactive means mostly above about 0.92. This is one part of the list.

Experiment: chemical genetic growth profiling, strain panel (AID 1159580);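 further: tested at 20 µM; growth read once vehicle control cultures reached saturation at 30 °C; 1 = growth at the plate median or of vehicle wells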
Conditions: S. cerevisiae deletion strains, growth OD

Measured: normalized growth

C[C@H]1CC2C([C@@H](O)C[C@@]3(C)C2CC[C@]3(O)C(=O)CO)[C@@]2(C)C=CC(=O)C=C12 (stereo partly specified)
inactive: locus YAL013W, strain DEP1, stronger effect = lower value 0.994 | locus YAL021C, strain ccr4, stronger effect = lower value 1.01 | locus YAL026C, strain drs2, stronger effect = lower value 1.02 | locus YAL030W, strain snc1, stronger effect = lower value 1 | locus YBL061C, strain skt5, stronger effect = lower value 0.991 | locus YBR009C, strain hhf1, stronger effect = lower value 1.01 | locus YBR021W, strain FUR4, stronger effect = lower value 0.972 | locus YBR023C, strain chs3, stronger effect = lower value 1.01 | locus YBR171W, strain sec66, stronger effect = lower value 0.993 | locus YBR229C, strain ROT2, stronger effect = lower value 0.993 | locus YBR231C, strain swc5, stronger effect = lower value 0.977 | locus YBR279W, strain paf1, stronger effect = lower value 1.01 | locus YCL011C, strain gbp2, stronger effect = lower value 1.03 | locus YCL016C, strain dcc1, stronger effect = lower value 1.01 | locus YCL029C, strain bik1, stronger effect = lower value 1.03 | locus YCL061C, strain MRC1, stronger effect = lower value 0.999 | locus YCL069W, strain vba3, stronger effect = lower value 0.993 | locus YCR088W, strain abp1, stronger effect = lower value 1 | locus YDL005C, strain med2, stronger effect = lower value 0.987 | locus YDL035C, strain GPR1, stronger effect = lower value 0.993 | locus YDL040C, strain nat1, stronger effect = lower value 1 | locus YDL074C, strain BRE1, stronger effect = lower value 1.02 | locus YDL101C, strain DUN1, stronger effect = lower value 1.01 | locus YDL134C, strain PPH21, stronger effect = lower value 0.996 | locus YDL185W, strain tfp1, stronger effect = lower value 1.01 | locus YDL192W, strain arf1, stronger effect = lower value 1.01 | locus YDR001C, strain nth1, stronger effect = lower value 1 | locus YDR069C, strain doa4, stronger effect = lower value 0.994 | locus YDR101C, strain arx1, stronger effect = lower value 1.02 | locus YDR137W, strain rgp1, stronger effect = lower value 0.993 | locus YDR150W, strain NUM1, stronger effect = lower value 0.988 | locus YDR159W, strain sac3, stronger effect = lower value 1.01 | locus YDR162C, strain NBP2, stronger effect = lower value 0.995 | locus YDR195W, strain ref2 0.934 | locus YDR297W, strain sur2, stronger effect = lower value 0.987 | locus YDR318W, strain mcm21, stronger effect = lower value 1.03 | locus YDR334W, strain swr1, stronger effect = lower value 0.997 | locus YDR335W, strain msn5, stronger effect = lower value 1 | locus YDR388W, stronger effect = lower value 1.02 | locus YDR392W, strain spt3, stronger effect = lower value 1.02 | locus YDR502C, strain sam2, stronger effect = lower value 1.01 | locus YEL003W, strain gim4, stronger effect = lower value 0.984 | locus YEL037C, strain rad23, stronger effect = lower value 1 | locus YEL061C, strain CIN8 (second series), stronger effect = lower value 1.01 | locus YEL061C, strain CIN8, stronger effect = lower value 0.993 | locus YER015W, strain faa2, stronger effect = lower value 1.01 | locus YER016W, strain bim1, stronger effect = lower value 1 | locus YER110C, stronger effect = lower value 1.01 | locus YER111C, strain swi4, stronger effect = lower value 1 | locus YER155C, strain BEM2 (second series), stronger effect = lower value 0.989 | locus YER155C, strain BEM2, stronger effect = lower value 0.996 | locus YER167W, strain BCK2, stronger effect = lower value 0.996 | locus YFR010W, strain ubp6, stronger effect = lower value 0.982 | locus YGL078C, strain dbp3, stronger effect = lower value 1.02 | locus YGL086W, strain mad1, stronger effect = lower value 0.999 | locus YGL167C, strain pmr1, stronger effect = lower value 0.988 | locus YGL173C, strain kem1, stronger effect = lower value 0.986 | locus YGL227W, strain vid30, stronger effect = lower value 0.992 | locus YGL240W, strain doc1, stronger effect = lower value 0.972 | locus YGL248W, strain PDE1, stronger effect = lower value 1 | locus YGL253W, strain hxk2, stronger effect = lower value 0.997 | locus YGR078C, strain PAC10, stronger effect = lower value 0.984 | locus YGR135W, strain pre9, stronger effect = lower value 1.04 | locus YGR229C, strain SMI1, stronger effect = lower value 0.986 | locus YGR252W, strain gcn5, stronger effect = lower value 0.947 | locus YHR013C, strain ard1, stronger effect = lower value 0.997 | locus YHR027C, strain rpn1, stronger effect = lower value 1 | locus YHR030C, strain SLT2, stronger effect = lower value 0.994 and 1.07 | locus YHR079C, strain IRE1 (second series), stronger effect = lower value 1.02 | locus YHR079C, strain IRE1, stronger effect = lower value 1.07 | locus YHR094C, strain hxt1, stronger effect = lower value 1.02 | locus YHR129C, strain ARP1, stronger effect = lower value 1 | locus YHR142W, strain chs7, stronger effect = lower value 0.997 | locus YHR200W, strain rpn10, stronger effect = lower value 1.01 | locus YIL066C, strain RNR3, stronger effect = lower value 1 | locus YIL073C, strain SPO22, stronger effect = lower value 1.01 | locus YIL125W, strain kgd1, stronger effect = lower value 1 | locus YIR030C, strain dcg1, stronger effect = lower value 1.02 | locus YJL092W, strain hpr5, stronger effect = lower value 0.989 | locus YJL095W, strain BCK1 (second series), stronger effect = lower value 0.997 | locus YJL095W, strain BCK1, stronger effect = lower value 1.03 | locus YJL115W, strain asf1, stronger effect = lower value 1 | locus YJL129C, strain trk1, stronger effect = lower value 0.987 | locus YJL134W, strain LCB3, stronger effect = lower value 1 | locus YJL154C, strain vps35, stronger effect = lower value 1.01 | locus YJL164C, strain tpk1, stronger effect = lower value 1.01 | locus YJL166W, strain qcr8, stronger effect = lower value 0.97 | locus YJL168C, strain set2, stronger effect = lower value 1.01 | locus YJL187C, strain SWE1 (second series), stronger effect = lower value 1.01 | locus YJR043C, strain POL32, stronger effect = lower value 1.01 | locus YJR066W, strain TOR1, stronger effect = lower value 1.02
